Laboratory results: PubChem BioAssay AID900 (National Center for Advancing Translational Sciences (NCATS), 2007)
Values joined by “and” are separate entries in the source; they are usually repeats but may differ in a detail not shown here. Equal values may be shown once. About 20 (0.03%) of roughly 75,000 compounds were called active. Another 1% or so got no clear call; they are omitted. The call rests on the fitted dose curve; in most records, active means well fitted inhibition curve with a large enough effect; inconclusive means small, poorly fitted or top-dose-only effect; inactive means flat fitted curve, though single readings scatter. Not all results are given here. Square brackets hold non-standard residues; d marks the D form. Side chains are listed from the residue outwards. Peptide text beside a SMILES is read from it. * marks the point of attachment. X1 = CCC(C)C(N)C1=NC(C(=O)*)CS1; Orn = NCCC[CH](N)C(=O)O

target: Caspase-1 (Homo sapiens) (UniProt P29466); assay: qHTS Assay for Allosteric/Competitive Inhibitors of Caspase-1; details: Caspase-1 enzyme, Ac-WEHD-AFC fluorogenic rate; series mostly up to 57.5 µM; activity change, negative = inhibition: at the top concentration;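 further: plate controls were vehicle for no effect and no substrate for full effect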

Activity change, negative = inhibition, inactive:
COC1[C@H](OC(N)=O)C(O)[C@H](Oc2ccc3c(O)c(NC(=O)c4ccc(O)c(CC=C(C)C)c4)c(=O)oc3c2C)OC1(C)C (stereo not given in full) -0.344%
CC(CCO)Nc1nc2c([nH]1)c(=O)n(C)c(=O)n2C (stereo not given) -0.389%
C=CCN(c1ccc(C(N)=O)cc1)S(C)(=O)=O 1.76%
CCCCNc1nc2c(c(=O)[nH]c(=O)n2C)n1CCOc1ccccc1 1.95%
CCCc1nc2c(C)cc(-c3nc4ccccc4n3C)cc2n1Cc1ccc(-c2ccccc2C(=O)O)cc1 -1.74%
CCc1c(C)sc(NC(=O)OC)c1C(=O)N1CCOCC1 -1.76%
COC(=O)[C@@H]1CC[C@H](C)[C@@H](c2ccc(C)cc2)N1C(=O)c1ccc(/C=N\O[C@@H](C)c2cn([C@H](CO)Cc3ccccc3)nn2)cc1 -0.293% [at 11.5 µM] and 3.03% [at 11.5 µM]
CO[C@H]1COC(=O)[C@@H](OCc2ccccc2)/C=C\[C@H](C)[C@@H](OC)COC(=O)[C@H](OCc2ccccc2)/C=C\[C@@H]1C -1.1% [at 11.5 µM]
CCOC(=O)N1CCN(C(=O)c2cn(C)c3ccc(S(=O)(=O)N4CCCC4)cc3c2=O)CC1 1.44%
COC(=O)[C@@H]1C[C@@]2(O)[C@@H](O)[C@@H](O)[C@@H](O)C[C@H]2N1Cc1ccc(C)s1 -0.674%
C/C(Cl)=C\Cn1c(Nc2cccc(C)c2)nc2c1c(=O)n(C)c(=O)n2C 1.24%
CC(C)[C@H]1CC[C@@H](C)C[C@H]1O -4.11%
CCC(=O)Nc1nc(OC)cc(OC)n1 -0.774%
Nc1nc2c(nc(Cl)n2C2OC(CO)C(O)C2O)c(=O)[nH]1 (stereo not given) -0.0059%
CC(=O)OCC(=O)[C@@]1(O)CCC2C3CCC4=CC(=O)CC[C@@]4(C)[C@]3(F)C(O)C[C@]21C (stereo not given in full) 1.49%
O=c1c(O)c(-c2ccc(O)cc2)oc2ccccc12 1.6%
C=CCn1c(SCc2cc(C(=O)OC)c(C)o2)nnc1-c1ccncc1 -3.64%
C[C@@H](c1ccccc1)N1C(=O)[C@H]2[C@H]3[C@H](O)[C@H](O)C/C(=N/OC[C@@H](O)COCc4ccco4)[C@@H]3CC[C@@H]2C1=O -0.613% [at 11.5 µM]
CCCCCCCCCCCCCCCC(=O)OC/C=C(C)/C=C/C=C(C)/C=C/C1=C(C)CCCC1(C)C 0.363%
Cn1c(N)c(C(=O)COC(=O)c2cc(C(F)(F)F)nc3c(C(F)(F)F)cccc23)c(=O)n(C)c1=O -3.83%
COc1cccc([C@H](O)Cn2cc(-c3ccc(CON=C(C)C)cc3)nn2)c1 -1.21% [at 11.5 µM]
CC1(C)OC2CC3C4CCC5=CC(=O)CCC5(C)C4(F)C(O)CC3(C)[C@]2(C(=O)CCl)O1 (stereo not given in full) -2%
CC(C)c1ccc(OCC(O)Cn2cnc3ccccc32)cc1 (stereo not given) -1.04%
CCC(C)C(N)C1=NC(C(=O)NC(CC(C)C)C(=O)NC(CCC(=O)O)C(=O)NC(C(=O)NCCCCC2NC(=O)C(CC(N)=O)NC(=O)C(CC(=O)O)NC(=O)C(Cc3cnc[nH]3)NC(=O)C(Cc3ccccc3)NC(=O)C(C(C)CC)NC(=O)C(CCCN)NC2=O)C(C)CC)CS1 (stereo not drawn) (cyclo(DNK([Ile-Glu-Leu-X1])[Orn]IFH); configuration not given here) -2.89%
COC(=O)[C@@H]1C[C@@]2(O)[C@H](O)[C@H](O)[C@H](O)C[C@H]2N1CC1CCCCC1 -0.903%
CCCN1[C@H](C(=O)OC)C[C@@]2(O)[C@@H](O)[C@@H](O)[C@@H](O)C[C@@H]12 -0.752%
CCOC(=O)N/N=C1/C[C@@H](O)[C@@H](O)[C@@H]2[C@@H]3C(=O)N(CC)C(=O)[C@H]3CC[C@H]12 0.333% [at 11.5 µM]
CSc1nnc2c(n1)OC(c1ccsc1)N(C(C)=O)c1ccccc1-2 (stereo not given) -16%
COc1ccc(COC(=O)N/N=C2/C[C@@H](O)[C@@H](O)[C@@H]3[C@@H]4C(=O)N([C@@H](C)c5ccccc5)C(=O)[C@H]4CC[C@@H]23)cc1 -3.18% [at 11.5 µM]
C/C=C(/C)C(=O)OC1Cc2c(ccc3ccc(=O)oc23)OC1(C)C (stereo not given) -0.913%
